Compounds with a hit are over-represented: about 3.8% of the library has one in this group of screens.
CR mimetic SO: reduction of superoxide in aged yeast, primary screen, HTS. S. cerevisiae aged cells, superoxide DHE fluorescence; hits give low values. 0.18% of 330,000 active. superoxide response (% of plate mean), % at 10 µM;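 active = superoxide response under a set limit, about three screen SD below normal, cut at about 65% in these data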;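 also: yeast aged for seven days with compound at 30 °C before DHE staining; 100% = average MFI of all compound-treated wells on the plate with controls excluded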
tim23-1 inh: growth inhibitors of tim23-1 mutant yeast, primary screen, luminescence, uHTS; S. cerevisiae tim23-1 growth, BacTiter-Glo luminescence, 24 h; inhibition, % at 20 µM; 1.3% of 330,000 active; AID 463212, 2010;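 active = growth inhibition of the mutant yeast at or above 50%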;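 also: temperature-sensitive mutant grown at 25 °C; plate controls were DMSO-treated mutant yeast for no effect and medium wells lacking yeast for full effect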
NALP3 yeast inh: NALP3 inflammasome inhibitors in reconstituted yeast, primary screen, luminescence, uHTS; Yeast reconstituted NLRP3/ASC/caspase-1, beta-gal luminescence, 24 h; inhibition, % at 10 µM; 0.39% of 330,000 active; AID 2825, 2010;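 active = inhibition of 50% or more; inactive = inhibition below 50%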;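 also: plate controls were induced DMSO wells for no effect and uninduced yeast grown without galactose for full effect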
tim10-1 inh: growth inhibitors of tim10-1 mutant yeast, primary screen, luminescence, uHTS; S. cerevisiae tim10-1 ts strain growth, BacTiter-Glo, 24 h; inhibition, % at 20 µM; 2.2% of 330,000 active;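 active = inhibition of at least 40%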;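 also: mutant grown at 25 °C; 0% = DMSO wells with yeast and 100% = wells holding no yeast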
TIM10 inh: growth inhibitors of isogenic TIM10 control yeast, primary screen, counter-screen for tim10-1 yeast inhibitor project, luminescence, uHTS; S. cerevisiae TIM10 strain growth, BacTiter-Glo luminescence, 24 h; inhibition, % at 10 µM; 1.4% of 330,000 active; AID 463195, 2010;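 active = inhibition of 40% or more at the single tested concentration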;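 also: wild-type TIM10 isogenic control strain grown at permissive 25 °C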
tim10-1 confirm: growth inhibitors of tim10-1 mutant yeast, confirmation, single concentration, luminescence, S. cerevisiae; shares compounds with tim10-1 inh; S. cerevisiae tim10-1 ts strain growth, BacTiter-Glo, 24 h; inhibition, % at 20 µM; 56% of 7,400 active;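 active = inhibition of yeast growth at or above a set limit in either of two repeat tests at 20 µM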;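 also: tim10-1 mutant grown at permissive 25 °C to find synthetic lethal compounds; 0% = DMSO yeast wells and 100% = medium wells without yeast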
The depositor's hits bear a star; i = inactive; · = not tested or not shown.

SMILES | CR mimetic SO | tim23-1 inh | NALP3 yeast inh | tim10-1 inh | TIM10 inh | tim10-1 confirm
COC(=O)C1(CC2CC(c3ccncc3)=NO2)CCN(C(=O)OC(C)(C)C)CC1 (stereo unspecified) | · | 1.5 | 1.4 | 10.3 | -7.9 | ·
CCN(CC(=O)NCc1cccs1)C(=O)c1ccc(S(=O)(=O)Nc2cccc(C)c2C)cc1 | 97.1 | 14.3 | -6.6 | 3.2 | 0.0 | ·
Cc1ccc(NC(=O)N2CCc3ccccc3C2)cc1C | 100.3 | 27.1 | 43.1 | 4.1 | 1.8 | ·
NNc1nc(-c2ccccc2)nc2sc3c(c12)CCCC3 | 121.6 | 41.6 | 43.4 | 28.0 | 33.2 | ·
CSc1nc2c(c(-c3ccccc3)c1C#N)CCC2 | 92.4 | 31.3 | 21.4 | 47.8* | 3.8 | 32.5*
CC(=O)Nc1ccc(NC(=O)COC(=O)/C(=C/c2ccccc2)n2nnnc2C)cc1 | 91.9 | 4.2 | 21.0 | -3.4 | 11.5 | ·
CCOC(=O)c1sc2nc3c(cc2c1N)COC(C)(C)C3 | 95.2 | 20.1 | 24.1 | 40.1* | 4.2 | 25.6
Cc1nn(C(C)C(=O)NC2CCC(C)CC2)c(=O)c2nn(-c3ccccc3)c(C)c12 (stereo unspecified) | 121.2 | 27.5 | -1.9 | 40.7* | 14.9 | 10.6
CCc1ccc(NC(=O)c2sc3nc4n(c(=O)c3c2C)CCC4)cc1 | 113.5 | 33.6 | 21.3 | 44.5* | -10.9 | 12.3
CCOC(=O)C1CCCN(C2CC(=O)N(c3ccc(C(C)C)cc3)C2=O)C1 (stereo unspecified) | 94.4 | 25.2 | 17.7 | 42.0* | 22.8 | 29.9*
Fc1cc(F)cc(Nc2nc(Cl)nc(NC3CCCC3)n2)c1 | 103.2 | 34.9 | 5.1 | 45.3* | -9.0 | 19.4*
CSC1=C(C#N)C(c2ccccc2Cl)C2=C(N1)c1ccccc1C2=O (stereo unspecified) | 95.2 | 47.0 | 9.8 | 45.8* | 29.9 | 28.3
Cc1cc(Cl)ccc1NC(=S)NCCCO | 99.9 | 9.9 | 4.8 | 15.1 | 10.4 | ·
Cc1cccc2sc(NC(=O)C3CC3)nc12 | 98.9 | 26.0 | 14.1 | 6.4 | 11.6 | ·
COc1ccc2cc3cc(C(=O)N4CC(C)CC(C)C4)oc3nc2c1 (stereo unspecified) | 101.3 | 46.0 | 17.1 | 56.0* | 30.0 | 20.6
C=CCn1c(O)c(C2=c3ccccc3=NC2=O)c2ccccc21 | 108.5 | -2.4 | 30.2 | -146.2 | 11.8 | ·
C=CCN1C(=O)C2C3C=CC(C2C1=O)C1C2C(=O)N(CC=C)C(=O)C2C31 (stereo unspecified) | 94.8 | -0.9 | 6.2 | -8.5 | -6.5 | ·
CCCCCc1ccc(S(=O)(=O)NCCc2ccncc2)cc1 | 106.1 | 30.3 | 39.2 | 35.2 | 6.1 | ·
O=C(Nc1ccccc1-c1nnn(CC(=O)N2CCCc3ccccc32)n1)c1ccco1 | 115.6 | 27.4 | 16.6 | 35.9 | 30.0 | ·
CSc1ncc(Cl)c(C(=O)Nc2nnc(SC/C=C/c3ccccc3)s2)n1 | 107.8 | 28.6 | -14.1 | 41.8* | 16.0 | 38.6*
Cc1cccc(CN2CCSc3sccc3C2=O)c1 | 107.8 | 14.8 | 37.7 | 10.4 | -11.1 | ·
Cc1c(Cl)cccc1NC(=S)NC1CCCC1 | 87.6 | 35.5 | -11.0 | 15.0 | 9.1 | ·
Cc1ccc(-n2c(SCC(=O)OC(C)C)nnc2-c2ccccn2)cc1 | 92.8 | 35.8 | 7.8 | 41.8* | 29.8 | 34.9*
COc1cc(C(=O)/C=C/c2cccnc2)ccc1O | 111.7 | 15.4 | 23.4 | 26.3 | 6.8 | ·
COc1cc(NC(=O)c2ccc3c(c2)OCCO3)ccc1NC(=O)c1cccs1 | 104.1 | 13.6 | 12.2 | -17.3 | 17.1 | ·
SMILES | CR mimetic SO | tim23-1 inh | NALP3 yeast inh | tim10-1 inh | TIM10 inh | tim10-1 confirm
C#CCSc1nc2sc3c(c2c(=O)n1C)CCC3 | 107.8 | -2.7 | -3.7 | 13.1 | 0.6 | ·
CC(=O)c1ccc(S(=O)(=O)N2CCN(C(=O)c3ccc(-n4nc(C)c(Cl)c4C)cc3)CC2)cc1 | 102.4 | 20.2 | 26.7 | 40.9* | 12.9 | 19.1
CCCOc1ccc(CSCCNC(=S)Nc2ccccc2)cc1 | 108.5 | 41.2 | 34.8 | 46.1* | 32.2 | 28.4
COc1ccc(/C=C2/N=C(c3cccs3)OC2=O)cc1OC(C)C | 102.9 | 38.8 | 17.5 | 42.3* | 32.6 | 30.2*
N/C(=N\OC(=O)CC1CCCCC1)c1ccc([N+](=O)[O-])cc1 | 114.4 | 44.8 | -7.3 | 70.3* | 29.1 | 51.1*
Cc1ccccc1Nc1nc(-c2cccnc2)nc2ccccc12 | 109.5 | 44.9 | 20.8 | 43.4* | -12.6 | 18.9
O=C(COc1ccccc1/C=C1\SC(=O)NC1=O)Nc1ccccc1 | 96.7 | 25.1 | 18.0 | 18.2 | 13.3 | ·
Cc1ccc(-c2nc3s/c(=C\c4ccco4)c(=O)n3n2)cc1 | 106.4 | 32.3 | -0.9 | 8.4 | 9.2 | ·
COc1c(C)cc(Br)cc1C(=O)Nc1cccc(NC(=O)c2ccco2)c1 | 107.4 | 42.3 | 26.3 | 42.3* | 35.7 | 35.8*
O=C(c1ccc(-c2ccccc2Cl)o1)N1CCN(c2ccccc2O)CC1 | 87.8 | 48.1 | 12.2 | 44.4* | 16.3 | 27.9
CC(=O)c1cccc(NC(=O)c2sc3nc4n(c(=O)c3c2C)CCCC4)c1 | 109.0 | 17.8 | 10.8 | 52.2* | 19.5 | 28.4*
COC(=O)c1ccc(NC(=O)CN2CCN(S(=O)(=O)c3ccc(Br)cc3)CC2)cc1 | 133.8 | 33.7 | 6.9 | 46.0* | 15.4 | 36.0*
Cc1ccc(NC2=C(NCCO)C(=O)c3ccccc3C2=O)cc1 | 141.2 | 26.8 | 7.7 | 43.5* | 18.6 | 11.7
COC(=O)N/N=C/c1cc([N+](=O)[O-])cc(Br)c1O | 104.3 | 5.1 | 20.7 | 25.5 | 3.5 | ·
Fc1ccc(N/N=C/C=C/c2ccccc2)c(F)c1 | 98.8 | 28.3 | 15.8 | 68.8* | 9.9 | 49.4*
CN1CCN(CC(=O)c2cc(C(C)(C)C)c(O)c(C(C)(C)C)c2)CC1 | 101.8 | 23.6 | -14.8 | 43.9* | 24.4 | 25.9
Cn1nnnc1Sc1ncnc2scc(-c3ccc(-c4ccccc4)cc3)c12 | 104.2 | 37.8 | 12.6 | 14.6 | 6.1 | ·
CCCCN(C)Cc1cc(=O)oc2cc3c(cc12)CCCC3 | 115.1 | 26.7 | 8.7 | 17.9 | 18.2 | ·
Cc1ccc(N(CCC(=O)N2CCOCC2)S(=O)(=O)c2ccccc2)cc1 | 91.3 | 4.7 | 10.5 | 1.4 | -2.0 | ·
COc1ccc2cc(C)c3nnc(SCc4cccnc4)n3c2c1 | 96.2 | 29.5 | 19.6 | 41.3* | 28.3 | 33.6*
COc1cc(/C=C2\C(=N)N3N=C(S(=O)(=O)CC(C)C)SC3=NC2=O)ccc1OC(=O)c1ccco1 | 95.6 | 18.7 | 0.6 | 41.4* | 13.6 | 4.7
